Experimental data as given in PubChem BioAssay (NCATS).
Records with an inconclusive call do not appear. Values without a mark were called inactive. Active and inactive are the calls of the source. Calls come from the whole dose curve; as a rule, active = well fitted inhibition curve with a large enough effect; inconclusive = small, poorly fitted or top-dose-only effect; inactive = flat fitted curve, though single readings scatter.

Molecular target: Calcium and integrin-binding protein 1 (Homo sapiens) (UniProt Q99828)
Sequence (Q99828 whole entry, looked up): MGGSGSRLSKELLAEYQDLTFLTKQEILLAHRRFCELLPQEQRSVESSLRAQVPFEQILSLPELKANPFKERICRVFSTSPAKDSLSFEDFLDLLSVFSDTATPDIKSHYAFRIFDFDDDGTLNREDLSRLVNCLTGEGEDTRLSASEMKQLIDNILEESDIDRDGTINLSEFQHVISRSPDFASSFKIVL
Assay: Primary qHTS for Identification of Calcium Integrin Binding Protein 1 (CIB1) Competitor (AID 1508620);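 note: GST tagged CIB1 binding a fluorescein labelled alphaIIb integrin peptide tracer; top concentration of the series differs between compounds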
Conditions: CIB1-GST / FITC-alphaIIb peptide fluorescence polarization; series mostly up to 114 µM; activity change, negative = inhibition: at the top concentration
Summary of the method: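 CIB1-GST (1 uM final) and compound incubated 15 min at room temperature before adding FITC-alphaIIb peptide tracer (100 nM final). Competition for binding read by fluorescence polarization (ex 480, em 540) after another 15 min at room temperature.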
% is set by controls: 0 for no effect and ±100 for the full control effect.

Row | Structure (SMILES) | activity change, negative = inhibition | Potency
1 | Cc1ccc(CNc2ncc(N3CCCCC3)cn2)cc1 | -3.02% | –
2 | COc1ccc(Cl)cc1S(=O)(=O)N1CCN(S(=O)(=O)c2ccc3c(c2)OCCO3)CC1 | -1.38% | –
3 | Oc1ccc(CNc2cccc(C(F)(F)F)c2)c2cccnc12 | 15% | –
4 | O=C(Nc1ccc(Cl)nc1)Nc1nnc(-c2ccncc2)s1 | 3.56% | –
5 | COc1ccc(-c2nnc3n2N=C(c2cc(OC)ccc2OC)CS3)cc1 | 2.13% | –
6 | c1ccc(CN(Cc2ccccc2)Cc2nnc(-c3cc4ccccc4[nH]3)o2)cc1 | -1.42% | –
7 | CC(=O)N1CCN(c2ccc(NCc3ccc4c(c3)OCO4)cc2)CC1 | -10.5% | –
8 | Cc1cnc(NC(=O)c2ccc(-c3cccc([N+](=O)[O-])c3)o2)s1 | 1.51% | –
9 | O=C(O)c1ccc(-n2cccc2/C=C2\SC(=O)N(Cc3ccc(F)cc3)C2=O)cc1 | 5.21% | –
10 | Cc1ccnc(NC(=S)N[C@H]2CCN(c3cccc(C(F)(F)F)c3)C2)c1 | -4.59% | –
11 | COCC(=O)NCCc1nc2ccccc2n1CCOc1ccc(C)cc1 | 3.74% | –
12 | O=C1NS(=O)(=O)c2cc3c(cc21)C(=O)NS3(=O)=O | 0.825% | –
13 | O=C(NCc1cccnc1)C1CCN(S(=O)(=O)c2cccs2)CC1 | 6.96% | –
14 | Cc1ccc(OCCn2c(CCNC(=O)CCc3ccccc3Br)nc3ccccc32)cc1 | 17.1% | –
15 | Cc1ccc(-c2nnc(NC(=O)Nc3ccc4ccccc4c3)s2)cc1 | 4.64% | –
16 | Cc1ccnc(NC(=S)N2CCN(c3cccc(Cl)c3Cl)CC2)c1 | -27.9% | –
17 | COc1cc(O)c(C(CC(=O)N2CCCC2)c2ccc3c(c2)OCO3)c(OC)c1 (stereo not given) | 1.24% [at 228 µM] | –
18 | O=C(NC1CCCc2c1cnn2-c1ccc(F)cc1F)C1CC1 (stereo not given) | 0.633% | –
19 | Cn1nnnc1Sc1ncnc2scc(-c3ccc([N+](=O)[O-])cc3)c12 | -17.5% | –
20 | S=C(Nc1cc(Cl)ccn1)N1CCN(c2ccc3ccccc3n2)CC1 | -4.92% | –

Row | Structure (SMILES) | activity change, negative = inhibition | Potency
21 | O=C(NC1CCCc2c1cnn2-c1ccc(F)cc1F)c1ccc(C2(C(F)(F)F)N=N2)cc1 (stereo not given) | -0.869% | –
22 | Nc1nnc(-c2ccc3ccccc3c2)o1 | 5.86% | –
23 | NC(=O)C[C@H](N)C(=O)Nc1ccc(Cl)cc1C(=O)c1ccc[nH]1 | -4.86% | –
24 | CC(=O)Nc1sc2c(c1-c1ccco1)CCNC2 | -14.5% | –
25 | CC1=C(C(=O)c2ccccc2)C(c2ccccc2Cl)N=C(Nc2nc3ccccc3o2)N1 (stereo not given) | 12.8% | –
26 | COc1cc(OC)cc(C2=Nn3c(nnc3-c3cccc(OC)c3)SC2)c1 | -0.411% | –
27 | COc1cccc(-c2ccc3ncnc(NCc4ccc5c(c4)OCO5)c3c2)c1 | 3.55% | –
28 | CS(=O)(=O)c1ccc(-c2csc(N3CCC(C(N)=O)CC3)n2)cc1 | 6.89% | –
29 | O=c1c2ccccc2nc2sc(NCc3ccc(Oc4ccccc4)cc3)nn12 | 8.44% | –
30 | O=C1CCCC2=C1C(c1[nH]ncc1Cl)N=C(Nc1cccnc1)N2 (stereo not given) | -1.39% | –
31 | Cc1ccc(NC(=O)CN2C(=O)N/C(=C\c3cccn3-c3ccc(C(=O)O)cc3)C2=O)cc1 | – | inactive
32 | CCN(Cc1cccs1)c1ncnc2ccc(-c3ccc4c(c3)OCO4)cc12 | – | inactive
33 | O=[S+]([O-])(NC[C@H]1CCC[C@H](CN[S+](=O)([O-])c2c(F)cccc2F)C1)c1ccc2c(c1)OCCO2 | 1.79% | –
34 | CCCCN(C)C(=O)Cn1nc(-c2cccc(C)c2)ccc1=O | -0.981% | –
35 | CCC(=O)NC(C)c1cc(Cl)c2ccccc2c1O (stereo not given) | -1.79% | –
36 | Cc1ccc(OCCn2c(CCNC(=O)c3ccc(C#N)cc3)nc3ccccc32)cc1 | 1.57% | –
37 | COC(=O)c1ccccc1NC(=O)c1ccc(C#N)cc1 | -2.51% | –
38 | Cc1ccc(NS(=O)(=O)c2cc3c(cc2Cl)CCC(=O)N3)cc1C | – | inactive
39 | N#CNC(=O)c1ccc(-n2cccc2/C=C2\NC(=O)N(CC(=O)Nc3cccc(F)c3)C2=O)cc1 | 6.07% | –
40 | CCOC(=O)CCC(=O)Nc1ncnc2c1C(c1ccccc1)c1c(ccc3ccccc13)O2 (stereo not given) | 2.76% | –
